Assay outcomes from PubChem.
TWEAK Fn14 block – inhibitors of TWEAK-Fn14 interaction signaling. inhibition, % at 10 µM. hit rate 2% among 360,000. TWEAK-stimulated Fn14 reporter cells, luciferase luminescence, 8 h; in the data active = inhibition above about 50%
PAX8 reporter – inhibitors of PAX8 transcriptional activity in RMG-I cells. RMG-I TPO-luciferase reporter, SteadyGlo, 24 h. inhibition, % at 12.6 µM. hit rate 1.2% among 360,000. AID 652154;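 active = mean replicate inhibition at least 60% with every replicate also reaching 60%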;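 also: luciferase light reporting Pax8 driven TPO promoter activity; plate controls were median of neutral control wells for no effect and mitoxantrone controls for full effect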
LMP1 NFkB inh – inhibitors of Epstein-Barr LMP1-induced NF-kappaB reporter. LMP1-induced NF-kappaB luciferase reporter cells, luminescence. inhibition, % at 12.5 µM. hit rate 0.69% among 350,000. AID 504558; in the data active = inhibition above about 41%;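 also: 0% = neutral control wells and 100% = reference inhibitor control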
EWS-Fli block – blocks EWS/Fli oncoprotein-driven transcription. hit rate 0.67% among 350,000. AID 651661. A673 NR0B1-luciferase reporter, viability-normalised. inhibition, % at 12.6 µM;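 active = mean inhibition of at least 50% after viability correction, with every replicate also passing that limit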;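 also: firefly luciferase signal divided by Alamar Blue viability fluorescence both relative to DMSO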
LGR2 antag – Drosophila LGR2 receptor signaling inhibition; HEK293 LGR2, CRE-luciferase, bursicon-stimulated, 4 h; hit rate 0.35% among 380,000; inhibition, % at 9.99 µM;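 active = drop in luminescence signal, shown as inhibition above about 50% in the replicate tests, limit read from the data, passing the limit was not always enough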;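 also: agonist challenge used bursicon conditioned medium at about half maximal strength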
TROY signal inh – inhibitors of TROY-dependent NF-kB signaling; Q293 LMP1-TROYcd NF-kB luciferase reporter, 4 h; inhibition, % at 10 µM; hit rate 0.98% among 360,000; AID 1347056;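 active = compounds whose plate-normalised and pattern-corrected inhibition of the luciferase reporter signal at the single screening dose is 50% or more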
The depositor's hits bear a star; · = no result shown. This is a sample that favours compounds with a hit; in the whole collection about 3.2% have one here.

SMILES	TWEAK Fn14 block	PAX8 reporter	LMP1 NFkB inh	EWS-Fli block	LGR2 antag	TROY signal inh
C[C@H](CO)N1C[C@H](C)[C@@H](CN(C)CC2CCCCC2)Oc2ccc(NC(=O)Nc3ccc4c(c3)OCO4)cc2CC1=O	·	90*	·	0	18	·
COc1ccc2c3c([nH]c2c1)[C@@H](CO)N(S(C)(=O)=O)CC31CCN(C(=O)c2ccccc2)CC1	·	·	·	14	1	·
COC(=O)c1cccc(NC(=O)/C=C/c2cccc([N+](=O)[O-])c2)c1	42	·	0	14	-7	40
C[C@H](CO)N1C[C@H](C)[C@H](CN(C)C(=O)Cc2ccccc2)OCCCC[C@H](C)Oc2ccc(NC(=O)c3ccccc3)cc2C1=O	·	·	·	5	8	·
CCOc1ccc2nc(C)cc(Nc3cccc([N+](=O)[O-])c3)c2c1	-15	-3	-34	72*	·	-22
CCC(=O)Nc1ccc2c(c1)C(=O)N(C)C[C@H](OC)[C@H](C)CN(C(=O)c1ccncc1)[C@@H](C)CO2	·	-8	·	0	5	·
CCOC(=O)N1CCN(S(=O)(=O)c2ccc(C)cc2)CC1	77*	20	-6	-11	-6	18
CCN(c1ccccc1)S(=O)(=O)c1cc(NC(=O)Nc2ccccc2C#N)ccc1Cl	9	11	3	14	14	10
Cc1ccc(/C=C2/SC(=S)N(CCCC(=O)Nc3ccc(O)cc3)C2=O)cc1	15	81*	38	50	-63	-5
O=C1c2ccc(-c3nc4ccccc4o3)cc2C(=O)N1Cc1cccnc1	·	·	·	·	-44	·
O=c1c2ccccc2nc(/C=C/c2ccc(O)cc2)n1CCc1ccccc1	66*	0	-5	·	17	6
CC(C)(C)NS(=O)(=O)c1cc(C(=O)Nc2sccc2C#N)ccc1Cl	52*	7	3	·	22	40
Cc1ccc(S(=O)(=O)N2CCCCC2CCNC(=O)C(=O)NCc2ccncc2)cc1 (configuration not stated)	3	76*	4	3	-4	-3
CC(C)NC(=O)Nc1ccc2c(c1)C(=O)N([C@@H](C)CO)C[C@@H](C)[C@@H](CN(C)C(=O)Nc1ccccc1)OCCCC[C@@H](C)O2	·	-3	·	·	-20	·
COc1cccc(C#Cc2ccc3c(c2)O[C@@H](CN(C)C(=O)c2ccccn2)[C@H](C)CN([C@@H](C)CO)S3(=O)=O)c1	·	73*	·	22	-3	·
C[C@@H]1CCCCO[C@@H](CN(C)CC2CCCCC2)[C@@H](C)CN([C@@H](C)CO)C(=O)c2cc(NS(=O)(=O)c3ccc(F)cc3)ccc2O1	·	72*	·	2	3	·
COc1ccc(-c2ccc3c(c2)[C@@H]2[C@@H](CCN2C(=O)c2cnccn2)[C@H](CO)N3)cc1	·	-26	·	-11	-24	·
COC(=O)c1cccc(NC(=O)/C=C/c2ccc([N+](=O)[O-])cc2)c1	4	-44	14	70*	1	0
CC(C)NC(=O)N(C)C[C@H]1Oc2c(NC(=O)c3cnccn3)cccc2C(=O)N([C@H](C)CO)C[C@@H]1C	·	3	·	·	2	·
COc1ccc(Oc2c(C=O)c3ccccc3n2C)cc1	40	·	2	·	·	13
CCS(=O)(=O)N1CC2(C1)[C@H](c1ccccc1)[C@@H](CO)N2C(=O)C1CCC1	·	·	·	-5	-12	·
C[C@@H]1CN([C@H](C)CO)C(=O)c2cc(NC(=O)CCC(F)(F)F)ccc2O[C@@H](C)CCCCO[C@H]1CN(C)C(=O)C1CCCCC1	·	·	·	6	1	·
CCOC(=O)c1c2c3c(cccc3n(C)c1=O)C(=O)c1ccccc1-2	11	8	20	3	-2	6
Oc1cc(NCc2ccc(Cl)cc2)cc2cccnc12	-9	-2	47*	3	-5	-28
COc1ccc(CN(C)C[C@H]2Oc3ccc(NC(=O)CCN4CCOCC4)cc3CC(=O)N([C@H](C)CO)C[C@@H]2C)cc1	·	-40	·	31	-4	·
SMILES	TWEAK Fn14 block	PAX8 reporter	LMP1 NFkB inh	EWS-Fli block	LGR2 antag	TROY signal inh
Cc1ccc(NC(=O)C2CCN(S(=O)(=O)c3ccc4c(c3)NC(=O)C(C)S4)CC2)cc1Cl (configuration not stated)	63*	43	40*	·	28	47
N#C/C(=C\c1cc2ccccc2nc1N1CCOCC1)C(=O)Nc1ccc(N2CCOCC2)cc1	23	29	17	11	6	58*
O=C(C1CCCC1)N1CC2(C1)[C@H](c1ccccc1)[C@@H](CO)N2C(=O)c1cccnc1	·	·	·	3	10	·
O=C(NC1CCCC1)[C@@H]1[C@@H](CO)[C@@H]2Cn3c(ccc(-c4cccnc4)c3=O)[C@@H]2N1CC1CC1	·	3	·	-5	4	·
CN(C)C(=O)C[C@H]1C[C@H]2c3cc(NS(C)(=O)=O)ccc3O[C@H]2[C@H](CO)O1	·	-26	·	-6	16	·
Cc1ccc(S(=O)(=O)c2ccc(C)cc2)cc1	0	·	-14	-9	4	-7
Cc1c(NS(=O)(=O)c2cccs2)cccc1-c1nc2cccnc2s1	-3	-34	-4	-20	-15	-4
COc1ccc(CCNc2oc(COc3ccccc3Cl)nc2C#N)cc1OC	43	10	11	0	-5	52*
Cc1ccc(/C=C/C(=O)NN2CCN(C)CC2)cc1	-18	-28	-3	·	0	-8
O=C(/C=C/Nc1ccccc1)c1ccccc1	37	·	-26	·	·	-23
Cc1cccc(-c2ccc([C@H]3[C@H]4CN(S(=O)(=O)c5cccc(C)c5)CCCCN4[C@H]3CO)cc2)c1	·	103*	·	16	13	·
C[C@@H]1CN([C@H](C)CO)C(=O)c2cccc(NC(=O)C3CC3)c2O[C@H]1CN(C)Cc1ccc(C(=O)Nc2ccccc2N)cc1	·	·	·	23	7	·
Cc1nn(C)c(C)c1NC(=O)Nc1ccc(Cl)c(Cl)c1	4	3	-1	-5	13	-23
O=C(N/N=C/c1ccco1)c1cc(-c2cccc(Br)c2)nc2ccccc12	77*	-7	10	·	3	48
Nn1c(SCc2ccc([N+](=O)[O-])cc2)nc2ccccc2c1=O	-2	2	-15	-3	-6	-5
CC(=O)Oc1ccc2occ(C(=O)c3ccccc3)c2c1	-5	-189	·	-74	-106	-27
CC(C)(C)[S@](=O)N1Cc2cc(C(=O)NCc3ccncc3)nc(-c3cccc(-c4ccncc4)c3)c2[C@@H]1CCO	·	-6	·	3	11	·
Clc1cccc(Cc2c(-c3ccco3)nc3c4ccccc4ccn23)c1	69*	35	·	10	12	0
CO[C@H]1CN(C)C(=O)c2ccc(NS(=O)(=O)c3ccc(Cl)cc3)cc2OC[C@@H](C)N(C)C[C@@H]1C	·	0	·	-2	-4	·
O=C(NCCC1CCCCN1S(=O)(=O)c1ccccc1)C(=O)NCc1ccncc1 (configuration not stated)	3	68*	3	4	-11	-15
